# ± gives the standard deviation.
# Tested on: MILI (PIWIL2) piRISC loaded with piRNA #1 (26 nt)
# Assay: pre-steady-state target cleavage rate (min^-1); guide: piRNA #1 5'p-UGAGGUAGUAGGUUGUAUAGUAUCCA; MIWI and MILI are mouse PIWI proteins and EfPiwi is from a freshwater sponge; tags in brackets are library labels; higher = faster piRNA-guided slicing of the target
# Details: auxiliary factor: 500 nM mouse GTSF1
# In short: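 For Cleave-'n-Seq, a transcribed, DNA-blocked target RNA library […] met 1 nM active affinity-purified piRISC with one synthetic guide at 33 °C for 0–8 or 0–960 min in HEPES–potassium acetate buffer, with or without 500 nM GTSF1 partner protein. Uncleaved targets were sequenced and normalised to depth and weakly complementary targets, with three trials pooled and k3 capped at 0.0001 min^-1. A burst-and-steady-state fit supplied the pre-steady-state cleavage rate.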
# 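Also: 1 nM active piRISC with 0.1 nM target library at 33 °C single turnover.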
row,Sequence,pre-steady-state target cleavage rate
1,GGAGACCAUACAAUACAACCUACUUCCUCA,0.125 ± 0.016
2,GGAGACCUAACUAUUCAACGUACUACCUCA,0.0113 ± 0.0053
3,GGAGACCAUACUAUAGAACGUACUACCUCA,0.00933 ± 0.0017
4,GGAGACCUAUGAUUACAACCUACUACCUA,0.00393 ± 0.0024
5,GGAGACCUAUGAUAUGAUCCUACUACCACA,< 0.0001
6,GGAGACCUAACUAUACUACCUAGUACCUCA,0.0154 ± 0.0058
7,GGAGACGAUACUAUACAACCUACUCCUCA,0.0114 ± 0.0032
8,GGAGACCUAUCUAUACAACCUACAUACCUCA,0.113 ± 0.015
9,GGAGACCUAUGAUAACAUCCUACUACCUCA,0.00447 ± 0.0023
10,GGAGACCUUACUAUACAUGGUACUACCUCA,0.00395 ± 0.0029
11,GGAGACCUUACUAUAAACCUACUACCUCA,0.00481 ± 0.0027
12,GGAGACCUUACUAUAGAACCUACUACCUGA,0.0254 ± 0.0086
13,GGAGACCUUACUAUACAACCUACUGACCUCA,0.107 ± 0.017
14,GGAGACCUAACUAUACUACGUACUACCUCA,0.0154 ± 0.0042
15,GGAGACCUAACUAUUCAACCUAGUACCUCA,0.0158 ± 0.0076
16,GGAGACCUAUGUAAACUACCUACUACCUCA,0.00288 ± 0.0026
17,GGAGACCUAUGAUAACAACCUACUACUUCA,0.00299 ± 0.0028
18,GGAGACCAUUCUAUAGAACCUACUACCUCA,0.116 ± 0.015
19,GGAGACCUUACUAUACAUCCUACUUCCUCA,0.183 ± 0.031
20,GGAGACCUAUGAUAACAACCUACAACCUCA,0.00456 ± 0.0024

row,Sequence,pre-steady-state target cleavage rate
1,GGAGACCUUACUAAACAACGUACUACCUCA,0.015 ± 0.0024
2,GGAGACCUAUGAAUACAAGCUACUACCACA,0.0366 ± 0.0055
3,GGAGACCUAUGAAUACAACCUACUACCCUCA,0.00533 ± 0.0019
4,GGAGACGAUAGUAUACAACGUACUACCUCA,0.0209 ± 0.0035
5,GGAGUGGAUACUAUACAACGUAGUACCUCA,0.0167 ± 0.0028
6,GGAGACCUAUGAUAACAAGCCUACUACCUCA,< 0.0001
7,GGAGACCUAUCUAUACAACCUACUACUCA,0.0936 ± 0.013
8,GGAGACCUUACUAUAGAUCCUACUACCUCA,0.204 ± 0.017
9,GGAGACCUUAAUAUACAACCUACUACCUCA,0.0318 ± 0.0064
10,GGAGACCUUACUAUACAACCUACUUACCUCA,0.158 ± 0.013
11,GGAGACCUAUCUAUACAACCUAGUACCACA,0.00922 ± 0.0045
12,GGAGACGUUACUAUACAACCUACUACCUGA,0.102 ± 0.016
13,GGAGACCUAUGUAUAGAUCCUACUACCUCA,0.0611 ± 0.0081
14,GGAGACCUAACUUUACAACCUACUUCCUCA,0.0099 ± 0.0053
15,GGAGACCUUACUAUACAACCUACUCCUCA,0.00492 ± 0.0027
16,GGAGACCUAUGAAAACAACCUACUUCCUCA,0.00368 ± 0.002
17,GGAGUCGAUACUAUAGAACCUACUACCUCA,0.0641 ± 0.0083
18,GGAGACCUUUACUAUACAACCUACUACCUCA,0.154 ± 0.012
19,GGAGACCUAACUAAACAACCUAGUACCUCA,0.0123 ± 0.0073
20,GGAGACCUAUCUAUAGAACCUACUUCCUCA,0.00536 ± 0.0024
